Source: PubChem BioAssay (Tox21)
Records with an inconclusive call do not appear. A call without a number means that no potency is given here. A structure can be active in one record and inactive in another. The source made the active and inactive calls. Calls follow the shape of the dose curve; as a rule, active = well fitted curve in the direction sought with a large enough effect in the repeat runs; inconclusive = weak or mixed curves; inactive = no such curve, though single readings can be large; an effect the other way counts as inactive or inconclusive.

Experiment: Caspase-3/7 induction in HepG2 cells by small molecules, qHTS assay (AID 1346978); also: nearly all actives have a fitted effect of over 15% in size
Details: HepG2 caspase-3/7 activation, Caspase-Glo luminescence, 17 h; series mostly up to 92.4 µM
Procedure, shortened: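 Wild-type HepG2 cells (2,000/well) were settled 5 h at 37 C, 5% CO2, then exposed to compounds in DMSO for 17 h. Caspase-3/7 activity was read by luminescence 30 min after adding Caspase-Glo 3/7 reagent at room temperature.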

Row | Compound | Potency | caspase activation
1 | Cc1ccc(C(C)C)cc2c(C)ccc1-2 | inactive | 
2 | CCc1ccc(Br)cc1 | inactive | 
3 | CC(C)NC[C@@H](O)COc1ccc(CC(N)=O)cc1 | inactive | 
4 | CCC(C)[O-].CCC(C)[O-].CCOC(=O)/C=C(/C)[O-].[Al+3] | inactive | 
5 | COC(C)=O | inactive | 
6 | CC(C)CCOC(=O)/C=C/c1ccccc1 | inactive | 
7 | Cc1cccc(C)c1NC(=O)c1ccc(N)cc1 | inactive | 
8 | C=CCn1c(=O)n(CC=C)c(=O)n(CC=C)c1=O | inactive | 
9 | O[C@@H]([C@H](O)[C@H](O)CBr)[C@H](O)CBr | inactive | 
10 | CC(C)Cn1cnc2c(N)nc3ccccc3c21 |  | -2.38% [at 19 µM] (inactive)
11 | CC(C)CCCCCOC(=O)CCS | inactive | 
12 | CCCC[P+](C)(CCCC)CCCC | inactive | 
13 | Sc1nc2ccccc2s1 | inactive | 
14 | O=C(/C=C/c1ccc(O)c(O)c1)O[C@@H](C(=O)O)[C@@H](OC(=O)/C=C/c1ccc(O)c(O)c1)C(=O)O | inactive | 
15 | NC[C@H]1O[C@H](O[C@H]2[C@H](O[C@@H]3O[C@H](CO)[C@@H](O)[C@H]3O)C(O)[C@H](N)C[C@@H]2N)[C@H](N)[C@@H](O)[C@@H]1O (stereo not given in full) |  | -1.04% [at 8.39 µM] (inactive)
16 | Cc1c(C)c2c(c(C)c1O)CC[C@@](C)(CCC[C@H](C)CCC[C@H](C)CCCC(C)C)O2 | inactive | 
17 | Cc1c(F)c(N2CCNC(C)C2)cc2c1c(=O)c(C(=O)O)cn2C1CC1 (stereo not given) | inactive | 
18 | Nc1nc(N)nc(-c2cc(Cl)ccc2Cl)n1 | inactive | 
19 | O=C1OC2(c3ccc(O)cc3Oc3cc(O)ccc32)c2ccc(N=C=S)cc21 | inactive | 
20 | CC(C)(C)NSc1nc2ccccc2s1 | inactive | 
21 | CCCCC(CC)COC(=O)CCCCC(=O)OCc1ccccc1 (stereo not given) | inactive | 
22 | [Cu+] | inactive | 
23 | O=C1c2ccccc2C(=O)N1SC1CCCCC1 | inactive | 
24 | NC(=S)NC(N)=S | inactive | 
25 | C=CCCC(=O)/C=C/C1C(C)=CCCC1(C)C (stereo not given) | inactive | 
26 | CC/C=C\CCCCCO | inactive | 
27 | CC1(C)CC(O)CC(C)(C)N1 | inactive | 
28 | OC[C@H]1O[C@H](O[C@H]2O[C@H](CO)[C@@H](O)[C@H](O)[C@H]2O)[C@H](O)[C@@H](O)[C@@H]1O | inactive | 
29 | C[C@H]1NCc2cc(-c3ccc4c(=O)c(C(=O)O)cn(C5CC5)c4c3OC(F)F)ccc21 |  | -1.73% [at 19 µM] (inactive)

Experiment: Caspase-3/7 induction in CHO-K1 cells by small molecules, qHTS cell viability counter screen (AID 1346979); also: nearly all actives have a fitted effect of over 35% in size; also: potency is read from the fitted curve at half-maximal effect
Details: CellTiter-Fluor fluorescence, 17 h; series mostly up to 92.4 µM
Procedure, shortened: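 Viability readout by fluorescence (CellTiter-Fluor) on wild-type CHO-K1 cells exposed for 16hr at 37C and 5% CO2 to compounds delivered in DMSO; reagent incubated 1hr before reading.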

Row | Compound | Potency | activity change, negative = cytotoxicity
30 | Cc1ccc(C)cc1 | inactive | 
31 | COC(=O)c1ccccc1C | inactive | 
32 | Cc1ccc(C(C)C)cc2c(C)ccc1-2 | inactive | 
33 | CCc1ccc(Br)cc1 | inactive | 
34 | CCC(C)[O-].CCC(C)[O-].CCOC(=O)/C=C(/C)[O-].[Al+3] | inactive | 
35 | COC(C)=O | inactive | 
36 | Cc1cccc(C)c1NC(=O)c1ccc(N)cc1 | inactive | 
37 | C=CCn1c(=O)n(CC=C)c(=O)n(CC=C)c1=O | inactive | 
38 | O[C@@H]([C@H](O)[C@H](O)CBr)[C@H](O)CBr | inactive | 
39 | CC(C)Cn1cnc2c(N)nc3ccccc3c21 |  | -8.58% [at 19 µM] (inactive)
40 | CC(C)CCCCCOC(=O)CCS | inactive | 
41 | CCCC[P+](C)(CCCC)CCCC | inactive | 
42 | NC[C@H]1O[C@H](O[C@H]2[C@H](O[C@@H]3O[C@H](CO)[C@@H](O)[C@H]3O)C(O)[C@H](N)C[C@@H]2N)[C@H](N)[C@@H](O)[C@@H]1O (stereo not given in full) |  | 6.09% [at 8.39 µM] (inactive)
43 | Cc1c(C)c2c(c(C)c1O)CC[C@@](C)(CCC[C@H](C)CCC[C@H](C)CCCC(C)C)O2 | inactive | 
44 | Cc1c(F)c(N2CCNC(C)C2)cc2c1c(=O)c(C(=O)O)cn2C1CC1 (stereo not given) | inactive | 
45 | OC[C@@H](O)[C@@H](O)CO | inactive | 
46 | CCOC(=O)Cn1cccc1-c1nc(-c2ccc(OC)cc2)c(-c2ccc(OC)cc2)s1 | inactive | 
47 | C=Cc1cccc(C)c1 | 60.5 µM (active) and inactive | 
48 | Nc1nc(N)nc(-c2cc(Cl)ccc2Cl)n1 | inactive | 
49 | CC(C)(C)NSc1nc2ccccc2s1 | inactive | 
50 | CCCCC(CC)COC(=O)CCCCC(=O)OCc1ccccc1 (stereo not given) | inactive | 
51 | Cc1c(C)c2c(c(C)c1OC(=O)c1cccnc1)CC[C@@](C)(CCC[C@H](C)CCC[C@H](C)CCCC(C)C)O2 | inactive | 
52 | [Cu+] | inactive | 
53 | O=C(O)c1cc(-c2ccc(F)cc2F)ccc1O | inactive | 
54 | C=CCCC(=O)/C=C/C1C(C)=CCCC1(C)C (stereo not given) | inactive | 
55 | CC/C=C\CCCCCO | inactive | 
56 | CC1(C)CC(O)CC(C)(C)N1 | inactive | 
57 | OC[C@H]1O[C@H](O[C@H]2O[C@H](CO)[C@@H](O)[C@H](O)[C@H]2O)[C@H](O)[C@@H](O)[C@@H]1O | inactive | 
58 | C[C@H]1NCc2cc(-c3ccc4c(=O)c(C(=O)O)cn(C5CC5)c4c3OC(F)F)ccc21 |  | 0.359% [at 19 µM] (inactive)

Experiment: Caspase-3/7 induction in CHO-K1 cells by small molecules, qHTS assay (AID 1346980); also: nearly all actives have a fitted effect of over 15% in size
Details: CHO-K1 caspase-3/7 induction, Caspase-Glo luminescence, 17 h; series mostly up to 92.4 µM
Procedure, shortened: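 Wild-type cells were seeded at 1,500 per well and settled 5 hr at 37 C, 5% CO2, then exposed to DMSO-dissolved compounds for 17 hr. Caspase-Glo 3/7 reagent was added, and luminescence was read after 30min at room temperature.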

Row | Compound | Potency | caspase-3/7 activation
59 | Cc1ccc(C)cc1 | inactive | 
60 | COC(=O)c1ccccc1C | inactive | 
61 | Cc1ccc(C(C)C)cc2c(C)ccc1-2 | inactive | 
62 | CCc1ccc(Br)cc1 | inactive | 
63 | CC(C)NC[C@@H](O)COc1ccc(CC(N)=O)cc1 | inactive | 
64 | CCC(C)[O-].CCC(C)[O-].CCOC(=O)/C=C(/C)[O-].[Al+3] | inactive | 
65 | COC(C)=O | inactive | 
66 | CC(C)CCOC(=O)/C=C/c1ccccc1 | inactive | 
67 | Cc1cccc(C)c1NC(=O)c1ccc(N)cc1 | inactive | 
68 | C=CCn1c(=O)n(CC=C)c(=O)n(CC=C)c1=O | inactive | 
69 | O[C@@H]([C@H](O)[C@H](O)CBr)[C@H](O)CBr | inactive | 
70 | CC(C)Cn1cnc2c(N)nc3ccccc3c21 |  | 0.247% [at 19 µM] (inactive)
71 | CC(C)CCCCCOC(=O)CCS | inactive | 
72 | CCCC[P+](C)(CCCC)CCCC | inactive | 
73 | O=C(/C=C/c1ccc(O)c(O)c1)O[C@@H](C(=O)O)[C@@H](OC(=O)/C=C/c1ccc(O)c(O)c1)C(=O)O | inactive | 
74 | NC[C@H]1O[C@H](O[C@H]2[C@H](O[C@@H]3O[C@H](CO)[C@@H](O)[C@H]3O)C(O)[C@H](N)C[C@@H]2N)[C@H](N)[C@@H](O)[C@@H]1O (stereo not given in full) |  | -0.0652% [at 8.39 µM] (inactive)
75 | Cc1c(C)c2c(c(C)c1O)CC[C@@](C)(CCC[C@H](C)CCC[C@H](C)CCCC(C)C)O2 | inactive | 
76 | Cc1c(F)c(N2CCNC(C)C2)cc2c1c(=O)c(C(=O)O)cn2C1CC1 (stereo not given) | inactive | 
77 | OC[C@@H](O)[C@@H](O)CO | inactive | 

Row | Compound | Potency | caspase-3/7 activation
78 | CCCCCc1ccc(Cl)cc1 | inactive | 
79 | CCOC(=O)Cn1cccc1-c1nc(-c2ccc(OC)cc2)c(-c2ccc(OC)cc2)s1 | inactive | 
80 | C=Cc1cccc(C)c1 | inactive | 
81 | Nc1nc(N)nc(-c2cc(Cl)ccc2Cl)n1 | inactive | 
82 | CCCCCC(C)OC(=O)COc1ccc(Cl)c2cccnc12 (stereo not given) | inactive | 
83 | O=C1OC2(c3ccc(O)cc3Oc3cc(O)ccc32)c2ccc(N=C=S)cc21 | inactive | 
84 | CC(C)(C)NSc1nc2ccccc2s1 | inactive | 
85 | CCCCC(CC)COC(=O)CCCCC(=O)OCc1ccccc1 (stereo not given) | inactive | 
86 | Cc1c(C)c2c(c(C)c1OC(=O)c1cccnc1)CC[C@@](C)(CCC[C@H](C)CCC[C@H](C)CCCC(C)C)O2 | inactive | 
87 | [Cu+] | inactive | 
88 | O=C(O)c1cc(-c2ccc(F)cc2F)ccc1O | inactive | 
89 | O=C1c2ccccc2C(=O)N1SC1CCCCC1 | inactive | 
90 | NC(=S)NC(N)=S | inactive | 
91 | C=CCCC(=O)/C=C/C1C(C)=CCCC1(C)C (stereo not given) | inactive | 
92 | CC/C=C\CCCCCO | inactive | 
93 | CC1(C)CC(O)CC(C)(C)N1 | inactive | 
94 | OC[C@H]1O[C@H](O[C@H]2O[C@H](CO)[C@@H](O)[C@H](O)[C@H]2O)[C@H](O)[C@@H](O)[C@@H]1O | inactive | 
95 | C[C@H]1NCc2cc(-c3ccc4c(=O)c(C(=O)O)cn(C5CC5)c4c3OC(F)F)ccc21 |  | 0.0016% [at 19 µM] (inactive)
